The nature of test [1]: antimalarial activity against Dd2 strain (AID 2302;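 active means growth inhibition above 50% at the single 2 µM test dose, taken to imply half-maximal potency below 2 µM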;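 further: 0% = DMSO untreated growth and 100% = chloroquine plus artemisinin killed control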). The following applies: P. falciparum Dd2 in RBCs, LDH growth readout, 72 h; at 2 µM; stronger effect = higher value.
Test [2] in a line: HepG2 cytotoxicity, primary screen, cytotoxicity control for P. falciparum antimalarial project, cell-based, ATP luminescence (AID 2303;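 active means inhibition above 50%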;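 further: 0% = DMSO wells and 100% = digitonin-killed cells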). The following applies: HepG2 viability, 24-48 h, at 10 µM, stronger effect = higher value.
For test [3], the target named is L-lactate dehydrogenase (Plasmodium falciparum (isolate CDC / Honduras)) (UniProt Q27743). As to the kind of experiment: PfLDH activity inhibition – cell lysate, 3D7 strain, counter-screen for P. falciparum growth inhibition project (AID 2304).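 Further: 0% = vehicle and 100% = reference inhibitor.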 The following applies: P. falciparum 3D7 crude extract, LDH APAD/NBT absorbance; at 2 µM; stronger effect = higher value. A general note: Counterscreens check selectivity or assay interference.
Sequence of L-lactate dehydrogenase (Plasmodium falciparum (isolate CDC / Honduras)) (Q27743 whole entry, looked up): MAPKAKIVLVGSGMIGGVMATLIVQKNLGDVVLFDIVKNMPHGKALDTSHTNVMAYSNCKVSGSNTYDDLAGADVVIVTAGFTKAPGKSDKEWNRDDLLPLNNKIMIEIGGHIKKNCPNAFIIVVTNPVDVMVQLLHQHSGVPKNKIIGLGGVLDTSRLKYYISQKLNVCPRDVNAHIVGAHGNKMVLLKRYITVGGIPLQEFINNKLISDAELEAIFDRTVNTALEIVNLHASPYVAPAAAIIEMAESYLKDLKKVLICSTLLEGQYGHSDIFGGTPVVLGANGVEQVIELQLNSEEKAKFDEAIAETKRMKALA

Test [4] can be described thus: inhibition of 3D7 malaria parasite growth – strain 3D7 (AID 2306).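 Further: 0% = DMSO wells and 100% = chloroquine plus artemisinin control wells.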 The following applies: P. falciparum 3D7 erythrocytic growth, LDH absorbance, 72 h; at 2 µM; stronger effect = higher value.
The target in test [5] is Calcium-dependent protein kinase 1 (Plasmodium falciparum (isolate 3D7)) (UniProt P62344). As to the kind of experiment: PfCDPK1 kinase inhibitors, biochemical, TCAMS library (AID 1159585; cut-off not given, nearly all actives have IC50 up to about 0.98 µM;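 further: inhibitors leave more ATP so luminescence rises with inhibition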). The following applies: recombinant PfCDPK1, Kinase-Glo ATP depletion luminescence.
Sequence of Calcium-dependent protein kinase 1 (Plasmodium falciparum (isolate 3D7)) (P62344 whole entry, looked up): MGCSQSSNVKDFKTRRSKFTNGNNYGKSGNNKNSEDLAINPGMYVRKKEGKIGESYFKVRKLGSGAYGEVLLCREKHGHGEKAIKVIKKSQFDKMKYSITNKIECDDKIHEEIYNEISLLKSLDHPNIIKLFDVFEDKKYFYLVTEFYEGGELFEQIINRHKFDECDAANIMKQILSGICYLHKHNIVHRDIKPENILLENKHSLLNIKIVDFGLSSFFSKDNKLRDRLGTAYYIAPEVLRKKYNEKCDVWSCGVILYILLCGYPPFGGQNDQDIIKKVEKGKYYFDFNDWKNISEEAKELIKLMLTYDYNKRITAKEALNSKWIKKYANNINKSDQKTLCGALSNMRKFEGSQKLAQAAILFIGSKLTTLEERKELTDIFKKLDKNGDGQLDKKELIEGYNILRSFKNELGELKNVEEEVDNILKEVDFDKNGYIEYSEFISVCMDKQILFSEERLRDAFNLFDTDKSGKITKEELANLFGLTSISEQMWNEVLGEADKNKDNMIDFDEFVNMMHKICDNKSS
In test [6] the target is Plasmodium falciparum protein kinase 6 (PK6, PF3D7_1337100) (UniProt Q8IDW1). In words: PfPK6 kinase inhibitors, biochemical, TCAMS library (AID 1159586). The following applies: recombinant PfPK6, Kinase-Glo ATP depletion luminescence. In general terms: In Kinase-Glo more light means more ATP remaining.
Sequence of Plasmodium falciparum protein kinase 6 (PK6, PF3D7_1337100) (Q8IDW1 1-305): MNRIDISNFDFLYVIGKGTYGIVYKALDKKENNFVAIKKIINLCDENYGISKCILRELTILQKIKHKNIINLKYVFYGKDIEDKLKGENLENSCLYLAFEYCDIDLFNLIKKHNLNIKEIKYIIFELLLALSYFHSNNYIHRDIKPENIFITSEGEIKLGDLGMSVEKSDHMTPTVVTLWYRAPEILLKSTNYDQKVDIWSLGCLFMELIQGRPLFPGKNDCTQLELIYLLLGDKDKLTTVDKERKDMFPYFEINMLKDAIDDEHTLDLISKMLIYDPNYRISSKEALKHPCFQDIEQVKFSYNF
In test [7] the target is Protein kinase 7 (PK7), Plasmodium falciparum 3D7 (PF3D7_0213400) (UniProt Q7YTF7). In words: inhibition of Plasmodium PK7 catalytic activity – biochemical, TCAMS antimalarial set, Kinase-Glo luminescence (AID 1159587). The following applies: recombinant PfPK7, Kinase-Glo ATP depletion luminescence.
Sequence of Protein kinase 7 (PK7), Plasmodium falciparum 3D7 (PF3D7_0213400) (Q7YTF7 1-343): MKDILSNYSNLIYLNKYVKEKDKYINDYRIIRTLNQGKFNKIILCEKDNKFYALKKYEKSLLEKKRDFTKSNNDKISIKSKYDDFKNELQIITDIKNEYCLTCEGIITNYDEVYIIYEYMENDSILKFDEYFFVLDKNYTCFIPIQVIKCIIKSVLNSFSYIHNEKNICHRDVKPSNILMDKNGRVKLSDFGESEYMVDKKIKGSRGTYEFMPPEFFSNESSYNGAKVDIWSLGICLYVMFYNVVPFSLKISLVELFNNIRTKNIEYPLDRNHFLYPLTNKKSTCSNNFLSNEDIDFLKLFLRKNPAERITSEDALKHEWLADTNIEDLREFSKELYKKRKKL
Test [8] has as its target Calcium-dependent protein kinase 4 (Plasmodium falciparum (isolate 3D7)) (UniProt Q8IBS5). In words: PfCDPK4 kinase inhibitors, biochemical, TCAMS library (AID 1159588; cut-off not given, nearly all actives have IC50 up to about 0.91 µM). The following applies: recombinant PfCDPK4, Kinase-Glo ATP depletion luminescence.

Where “and” joins values, the source holds several entries; their conditions need not be identical. Identical values can stand only once. Values without a mark were called inactive. For some of these results: Results with a measured potency or affinity are listed apart. Calls of active or inactive are those of the source. Unless noted, how the calls were made is not given here.

Sequence of Calcium-dependent protein kinase 4 (Plasmodium falciparum (isolate 3D7)) (Q8IBS5 whole entry, looked up): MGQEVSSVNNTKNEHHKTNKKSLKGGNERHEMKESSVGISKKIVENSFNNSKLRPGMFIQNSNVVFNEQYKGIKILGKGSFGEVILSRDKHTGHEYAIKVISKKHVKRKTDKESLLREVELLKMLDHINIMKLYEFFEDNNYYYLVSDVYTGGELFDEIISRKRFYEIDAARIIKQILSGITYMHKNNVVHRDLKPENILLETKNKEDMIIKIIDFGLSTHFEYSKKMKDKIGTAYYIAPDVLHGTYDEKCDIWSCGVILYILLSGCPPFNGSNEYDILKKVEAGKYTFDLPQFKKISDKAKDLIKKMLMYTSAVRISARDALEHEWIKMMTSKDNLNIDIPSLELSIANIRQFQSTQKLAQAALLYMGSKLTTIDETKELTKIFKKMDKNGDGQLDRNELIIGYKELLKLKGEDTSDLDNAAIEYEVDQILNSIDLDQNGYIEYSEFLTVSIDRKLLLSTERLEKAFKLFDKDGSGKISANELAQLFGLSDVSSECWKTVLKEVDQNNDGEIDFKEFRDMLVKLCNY

For orientation: inhibition means the change of the read-out against control, counted positive when it falls. Take `FC(F)(F)c1cccc(CNCCCCCNCc2ccc(Cl)cc2)c1`: the growth inhibition in test [1] was 15%; in test [4], 91% (active). Moreover, the inhibition was 13% in test [2] and -5% in test [3]. Further, the outcome in test [5], in test [6], in test [7] and in test [8] was inactive.

Turning to `COc1ccc2nccc([C@@H](O)CN3CCC(NCc4ccc5nnsc5c4)CC3)c2c1`, the figures for the growth inhibition in test [1] and in test [4] were 0% and 99% (active), respectively. In addition, the inhibition in test [2] was 16%; in test [3] it was 5%. The outcome in test [5], in test [6], in test [7] and in test [8] was inactive.

As to `O=C1Nc2cccc3c2C1(CCCCN1CCC(c2cc4ccncc4[nH]2)CC1)CCC3` (stereo not given), the growth inhibition in test [1] is -2% and -4%; in test [4], 97% (active) and 99% (active). In addition, the inhibition in test [2] is -1% and -8%; in test [3], -3%. Also, the result in test [5], in test [6], in test [7] and in test [8] was inactive.

In the case of `CCc1cc2c(N)nc(N)nc2nc1-c1ccccc1`, the growth inhibition in test [1] was -1%; in test [4] it was 91% (active). For the same compound, the inhibition in test [2] was 18%; in test [3] it was 6%. Besides, the result in test [5], in test [6], in test [7] and in test [8] was inactive.

As for `CC(C)(C)c1ccc(NC(=O)c2cccc(CN3CCCN(Cc4ccc(F)cc4)CC3)c2)cc1`, the growth inhibition in test [1] is 2%; in test [4], 88% (active). For the same compound, the figures for the inhibition in test [2] and in test [3] were 35% and 0%, respectively. Further, the result in test [5], in test [6], in test [7] and in test [8] was inactive.

On to `CC1(C)N=C(N)N=C(N)N1c1ccc2ccccc2c1`, for which the growth inhibition was -1% in test [1] and 95% (active) in test [4]. In addition, the inhibition in test [2] is 48%; in test [3] it was -2%. For the same compound, the outcome in test [5], in test [6], in test [7] and in test [8] was inactive.

Regarding `CCCCN(Cc1cc(Cl)c(OC)c(OC)c1)c1ccc(C(O)(C(F)(F)F)C(F)(F)F)cc1`, the growth inhibition in test [1] is 73% (active); in test [4] it was 98% (active). Also, the inhibition was 3% in test [2] and 6% in test [3]. Further, the result in test [5], in test [6], in test [7] and in test [8] was inactive.

In the case of `Cc1ccc2c(NN=Cc3cccc(F)c3)cc(C)nc2c1`, the figures for the growth inhibition in test [1] and in test [4] were 66% (active) and 96% (active), respectively. In addition, the inhibition in test [2] was 34%; in test [3], -2%. Besides, the result in test [5], in test [6], in test [7] and in test [8] was inactive.

For `c1ccc(COc2ccc(C3CCCCC3)cc2)nc1`, the growth inhibition in test [1] is 1%; in test [4] it was 99% (active). In addition, the inhibition in test [2] and in test [3] was 0% in each case. The outcome in test [5], in test [6], in test [7] and in test [8] was inactive.

`Cc1[nH]c(C)c(-c2ccc(CCc3ccc(N)cc3)cc2)c(=O)c1Cl`: the growth inhibition in test [1] and in test [4] was 97% (active) throughout. The inhibition in test [2] was 2%; in test [3], 5%. Besides, the result in test [5], in test [6], in test [7] and in test [8] was inactive.

On to `O=C(Nc1ccc(-c2cccc(-c3nc4ccc(C(F)(F)F)cc4[nH]3)c2)cc1)c1cccnc1`, for which the growth inhibition in test [1] was 24%; in test [4], 100% (active). For the same compound, the inhibition in test [2] was 74% (active); in test [3], -5%. Besides, the outcome in test [5], in test [6], in test [7] and in test [8] was inactive.

`CC(CCc1ccccc1)NCC(O)c1ccc2c(c1)S(=O)(=O)c1ccccc1N2` (stereo not given): the growth inhibition was 4% in test [1] and 95% (active) in test [4]. Besides, the inhibition in test [2] is 17%; in test [3], 0%. The outcome in test [5], in test [6], in test [7] and in test [8] was inactive.

`CC1(C)N=C(N)N=C(N)N1OCCCCOc1ccccc1`: the growth inhibition in test [1] and in test [4] was 95% (active) each time. The inhibition is 60% (active) in test [2] and -1% in test [3]. Moreover, the result in test [5], in test [6], in test [7] and in test [8] was inactive.

Consider `Cc1cccc2[nH]c(-c3cccc(-c4cccc(CNCCCN5CCCC5=O)c4)c3)nc12`, for which the growth inhibition is 76% (active) in test [1] and 100% (active) in test [4]. Also, the inhibition is 9% in test [2] and 2% in test [3]. Moreover, the result in test [5], in test [6], in test [7] and in test [8] was inactive.

On to `Cc1cccc2[nH]c(-c3ccc(-c4cccc(NC(=O)NCc5cccc(F)c5)c4)cc3)nc12`, for which the growth inhibition was 5% in test [1] and 94% (active) in test [4]. For the same compound, the inhibition in test [2] was 27%; in test [3] it was 6%. In addition, the result in test [5], in test [6], in test [7] and in test [8] was inactive.

For the compound `COc1ccc(-c2cc(C(=O)N[C@@H](CC3CCCCC3)C(=O)NCCN3CCCCC3)ccc2O)cc1`, the growth inhibition was 72% (active) in test [1] and 98% (active) in test [4]. The inhibition in test [2] is 3%; in test [3], 0%. Moreover, the result in test [5], in test [6], in test [7] and in test [8] was inactive.

`CCCCCN1CCCC1CNS(=O)(=O)c1ccc(C(=O)Nc2cccc(C(F)(F)F)c2)cc1` (stereo not given): the growth inhibition in test [1] is -1%; in test [4] it was 95% (active). For the same compound, the inhibition is 16% in test [2] and -4% in test [3]. In addition, the result in test [5], in test [6], in test [7] and in test [8] was inactive.

`OC(CNc1ccnc(Nc2cccc(Cl)c2)n1)c1cccc(C(F)(F)F)c1` (stereo not given): the growth inhibition is 98% (active) in test [1] and 101% (active) in test [4]. The inhibition was 11% in test [2] and 4% in test [3]. Further, the outcome in test [5], in test [6], in test [7] and in test [8] was inactive.

On to `Cc1ccccc1C1CCN(C2CCC(NC(=O)/C=C/c3cccc(F)c3)CC2)CC1` (stereo not given), for which the growth inhibition in test [1] is 38%; in test [4], 84% (active). The inhibition in test [2] is 46%; in test [3], -3%. In addition, the outcome in test [5], in test [6], in test [7] and in test [8] was inactive.

Take `CNCCNCc1cccc(-c2ccc(-c3nc4ccc(C(F)(F)F)cc4[nH]3)cc2)c1`: the growth inhibition in test [1] was 92% (active); in test [4], 100% (active). Moreover, the inhibition in test [2] is 21%; in test [3] it was -5%. In addition, the outcome in test [5], in test [6], in test [7] and in test [8] was inactive.
